Measured values: PubChem BioAssay
Unmarked numbers belong to inactive results. No rule for the calls is given here.

Biological target: Pantothenate synthetase (Mycobacterium tuberculosis (strain ATCC 25618 / H37Rv)) (UniProt P9WIL5)
Assay: Coupled enzyme confirmation of inhibitors against recombinant Mtb PanC (AID 375);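 also: 0% = full reaction with vehicle and 100% = no enzyme background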
Conditions: coupled enzyme assay; at 10 µM, active compounds read high

Sequence of Pantothenate synthetase (Mycobacterium tuberculosis (strain ATCC 25618 / H37Rv)) (P9WIL5 whole entry, looked up): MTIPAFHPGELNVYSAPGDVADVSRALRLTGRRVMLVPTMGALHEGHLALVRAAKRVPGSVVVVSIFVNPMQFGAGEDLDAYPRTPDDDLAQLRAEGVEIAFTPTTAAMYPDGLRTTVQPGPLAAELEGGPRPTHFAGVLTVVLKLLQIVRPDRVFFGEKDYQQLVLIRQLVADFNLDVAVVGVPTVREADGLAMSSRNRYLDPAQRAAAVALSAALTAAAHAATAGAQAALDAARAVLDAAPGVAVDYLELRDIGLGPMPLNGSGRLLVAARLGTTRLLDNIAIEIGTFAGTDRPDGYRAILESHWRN

Structure (SMILES)	inhibition [%]
CC(=O)Nc1c(C(=O)C2CC2)oc2ccccc12	3
Clc1c(CSc2nc3ccccc3o2)nc2sccn12	1
Cc1ccc(OCC(=O)N2CCN(C(=O)CCC3CCCC3)CC2)cc1	0
Cc1ccc(C2=N/C(=C/N3CCOCC3)C(=O)O2)cc1	1
Cc1noc(C)c1CSc1nnc2n(-c3ccccc3)c(=O)c3ccccc3n12	0
CCOc1ccc(CN2CCN(c3cc(C)nc4c5c(C)cc(C)nc5nn34)CC2)cc1	0
CC1(C)NC(=O)N(CC(O)COc2cccc(F)c2)C1=O (stereo not given)	0
CN=C(Nc1cc(C)nn1-c1ccccc1)c1ccccc1	0
Cc1nc(SCc2ccc(Br)cc2)[nH]c(=O)c1C	0
O=C(CS(=O)(=O)c1cn(Cc2ccc(Cl)cc2)c2ccccc12)N1CCCC1	6
O=C(NCCN1CCCCCC1)c1ccc(CS(=O)(=O)c2ccc(Br)cc2)o1	0
COC(=O)c1cc2ccsc2n1Cc1nc(-c2ccc(OC)cc2)oc1C	9
CCCCN(c1ccccc1)S(=O)(=O)c1ccc2c(c1)CCN2C(=O)CCC(=O)O	0
COc1cccc(NC(=O)C2CCCN(S(=O)(=O)c3cccc4cccnc34)C2)c1 (stereo not given)	0
COCc1cc(=O)[nH]c(Nc2nc3ccccc3o2)n1	0
O=C(CN1CCN(Cc2ccccc2F)C1=O)NCc1cccnc1	0
COc1ccc(-c2nnc(-c3cccs3)o2)cc1OC	0
Cc1[nH]nc2c1C(CCc1ccccc1)C(C#N)=C(N)O2 (stereo not given)	0
CC(C)CN1C(=O)c2ccc(C(=O)Nc3nccs3)cc2C1=O	0
CCCCc1c(O)nc(SCC(=O)c2ccccc2)[nH]c1=O	0

Structure (SMILES)	inhibition [%]
Cn1cc(NC(=O)c2cc(NC(=O)c3cc(NC=O)cn3C)cn2C)cc1C(=O)NCCC(=N)N	10
CCCCOn1c(C)c(C(=O)OCC)c2c3nonc3ccc21	0
O=C(NCc1ccc2c(c1)OCO2)c1ccc(NS(=O)(=O)c2ccc3c(c2)OCCO3)cc1	0
Cc1ccc(C(C)C)c(OCCCN2CC(C)OC(C)C2)c1 (stereo not given)	0
Cc1cccc(C(OC(=O)c2ccco2)C(=O)NCc2ccccc2)n1 (stereo not given)	4
COc1ccccc1C(=O)n1nc(-c2ccccc2)nc1N	2
Cc1cc(C)c(C)c(OCC(=O)NCC2CCCO2)c1 (stereo not given)	0
COc1ccccc1CNS(=O)(=O)c1ccc(NC(C)=O)cc1	0
CNC(=O)NCCN1CCCC1=O	6
O=C(NCCN1CCCCCC1)c1ccc(N2CCCC2=O)cc1	1
COc1ccc(S(=O)(=O)N(CCN2CCOCC2)Cc2cc(OC)ccc2OC)cc1	4
O=C(OCC(=O)N1CCCC1)c1cncc(Br)c1	1
COCCNC(=O)c1cc(-c2cccs2)on1	0
Cc1cc(C(=O)N2CCN(C(c3ccccc3)c3ccccc3)CC2)no1	3
CCOc1ccc2nc(NC(=O)C3CCCN(S(=O)(=O)c4c(C)noc4C)C3)sc2c1 (stereo not given)	0
COc1ccc(C(=O)NCCn2ccc3ccccc32)c(OC)c1	5
CC(=O)Nc1ccc(S(=O)(=O)N2CCSC2c2ccccc2)cc1 (stereo not given)	7
COc1cccc(C(=O)Nc2c(C(N)=O)oc3ccccc23)c1	0
O=C(Nc1ccc(N2CCOCC2)c(Cl)c1)c1ccc(Br)o1	0
O=C(NC1CCCCC1)C1CCCN1C(=O)NCc1ccccc1 (stereo not given)	4
